The values below come from PubChem BioAssay (NCI).

Compounds without any hit were thinned out: in the full panel of roughly 83,000, 20% have a hit.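 Activity criterion: percent growth below 10, measured after cells in 96-well plates were exposed to a single compound concentration for 48 hours.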 Values without a mark were called inactive. The source made the active and inactive calls.

In this experiment the test system is HL-60(TB) leukemia. Nature of the experiment: NCI-60 one-dose screen, 48 h (100 = growth as untreated, 0 = no growth, -100 = all killed). The settings on record: 10 µM unless noted.
Consider `c1cn2cc(-c3ccc4cn[nH]c4c3)nc(Nc3ccc(N4CCOCC4)cc3)c2n1`, for which the growth was 71.1%. Take `C/C(=C\CCc1ccoc1)CC/C=C(\C)CCCN1CCOCC1`: the growth is 35.5%.

With `O=C(/C=C/c1ccc(Cl)cc1)c1cccc(OCCCOc2cccc(C(=O)/C=C/c3ccc(Cl)cc3)c2)c1`, the growth was 96.2%. For `O=C(COc1ccc(/C=C2\Cc3ccccc3C2=O)cc1)c1ccc(Cl)cc1`, the growth is 118%. For `CC(C)(C)C(CCc1ccc(Cl)cc1)N1CCN(C2CCCCC2)CC1` (stereo not given) the value was 48.2%; for `O=C1NN(c2ccccc2)C(c2cccnc2)=N/C1=C\c1cccnc1`, 104%; for `CN(C)c1ccc(/C=C(\C#N)c2cc3ccccc3n2C)cc1`, 2.69% (active). With `Fc1cc(Nc2ccc3c(OCCCN4CCOCC4)cccc3n2)ccc1Cl`, the growth is 39.1%.

On to `COc1cc2c(/C=C3\C(=O)Nc4ccccc43)c(C(=O)O)[nH]c2cc1C`, for which the growth is 110%. For `COc1cc(-c2cc(-c3nc4cc(Cl)c(Cl)cc4[nH]3)[nH]n2)cc(OC)c1OC` the value was 14.2%; for `Cc1ccc2c(c1)sc1nc(-c3c[nH]c4ccccc34)c(Nc3ccccc3)n12`, 97%.

On to `NCCSC(C[N+](=O)[O-])c1ccccc1Cl` (stereo not given), for which the growth was 31.8%. With `O=C1c2cccnc2-c2ncccc21` the figure was 95.4% [100 µM]; with `COc1cc2c(=O)n(CCCN(C)C)c3c4cc[nH]c4ncc3c2cc1OC`, 75.3%; with `O=c1c2cccc3c(NC4CCCCC4)ccc(c32)c2nc3ccccc3n12`, 62.6%. For `O=C(CCc1nnc2sc(Cc3ccccc3Cl)nn12)c1nc2ccccc2[nH]1` the value was 104%; for `CSc1nc2c(c(=O)[nH]1)N=C1c3ccccc3C(=O)C1C(c1ccc(F)cc1)N2` (stereo not given), 91.4%; for `O=C(/C=C/c1cccnc1)c1ccccc1`, 89.8%. `CC(C)CSc1nc(Nc2ccccc2)c(C#N)c(-c2ccc(F)cc2)n1`: the growth is 73.4%. With `CCN(CC)c1ccc(N=C2C=CC(=O)C=C2NC(C)=O)cc1` the figure was 55.3%; with `NNc1ncnc2c1ncn2C1OC(CO)C(O)C1O` (stereo not given), 34.8%; with `COc1ccc(C(=O)Nn2c(NCC(=O)N3c4ccccc4Sc4ccccc43)nnc2-c2ccc(O)cc2)cc1`, 94.3%. Consider `Nc1nc2c(ncn2C2OC3COP(=O)(O)OC4C(COP(=O)(O)OC2C3O)OC(n2cnc3c(N)ncnc32)C4O)c(=O)[nH]1` (stereo not given), for which the growth was 103%.

`C/C=C/C1OCC(CC)C(CCC)O1` (stereo not given): the growth was 88.1%.

Take `O=Cc1ccc2nc(C(Cl)(Cl)Cl)ccc2c1`: the growth is 104%. With `C=C(C)C1CC(O)C2(C)CCCC3C2C1CC(C)C3(C)CC/C(C)=C/C(O)C1CCC(=O)c2c(OC)cc(OC)cc21` (stereo not given) the figure was 22.4%. On to `COc1cc2cc(c1Cl)N(C)C(=O)C[C@H](OC(=O)[C@H](C)N(C)C(C)=O)[C@]1(C)O[C@H]1[C@H](C)[C@@H]1C[C@@](O)(NC(=O)O1)[C@H](OC)C=C/C=C(\C)C2`, for which the growth is -25.6% (active).

`CC(C)(C)[Si](C)(C)OC1[C@@H](COC(=O)NC(=O)CCl)O[C@@H](n2cnc3c(N)ncnc32)[C@H]1O[Si](C)(C)C(C)(C)C` (stereo not given in full): the growth is -48.3% (active). For `NC(=O)c1cnc(Nc2cccc(N)c2)nc1NCCCNC(=O)C1CCC1` the value was 55.2%; for `CC1(C)CC2=C3C=C[C@@H]4[C@@]5(C)CC[C@H](O)C(C)(C)[C@@H]5CC[C@@]4(C)[C@]3(C)CC[C@@]2(C(=O)O)CC1=O`, 39%. With `O=C(N/N=C/c1ccc([N+](=O)[O-])cc1)c1ccc2nc(-c3ccc(Cl)cc3)[nH]c2c1` the figure was 6.58% (active). Consider `CSC1=Nc2c(c(C)c(-c3ccccc3)n2CCCN2CCCCC2)C2=NC(=O)C[C@H](C)N12`, for which the growth is -33.2% (active).

Turning to `CC1(C)C(N(O)C(=O)Nc2ccc(Cl)cc2)N(c2ccc(Cl)cc2)C(=O)N1CC(=O)N/N=C/C=C/c1ccc([N+](=O)[O-])o1` (stereo not given), the growth was -36% (active). With `CCc1c2c(nc3ccc(OC(=O)N4CCC(N5CCCCC5)CC4)cc13)-c1cc3c(c(=O)n1C2)COC(=O)[C@]3(O)CC` the figure was -14% (active); with `CCCN(CCC)CN(CCC)CCC`, 93.5%; with `CCCCCCCCCCCC[n+]1c(C)cc(N)c2ccccc21`, -44.4% (active). With `CCCCC(=O)N(c1ccc(Nc2c3ccccc3nc3cc([N+](=O)[O-])ccc23)cc1)S(C)(=O)=O` the figure was 68.3%; with `C[C@H]1C(=O)C23CCC1C[C@@]21O[C@@H]2C(C)(C)C=CC(=O)C23COC1=O`, 97.8%; with `Nc1ncnc2c1C(c1ccc([N+](=O)[O-])cc1)c1sc3c(F)cccc3c1O2` (stereo not given), 97.2%.

Take `NCCNc1nc(-c2ccccc2)nc2nc(-c3ccccc3)oc12`: the growth was 97.9%.
